Experimental findings from PubChem BioAssay are described below.

Active and inactive are the calls of the source. Unless noted, the rule behind the calls is not given here.

Experiment [1] deals with Wnt5a (protein binding on small-molecule microarray). As to the kind of experiment: small molecules binding Wnt5a protein – biophysical, small-molecule microarray, 635/667 nm fluorescence, primary screen (AID 1142).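 Note: fluorescence read at 667 nm with signal to noise per printed feature.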 The following applies: 635 nm fluorescence, higher = more signal.
Experiment [2] in a line: ATP-based viability of Huh7 replicon cells – cell-based, CellTiter-Glo luminescence, basal, 48 h, cytotoxicity control for HCV replication inhibitor project, primary screen (AID 1143).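 Note: Huh7 hepatoma cells carrying a hepatitis C replication reporter with no stimulus; test concentration not given here.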 The following applies: higher = more signal, called active from +8 up or from −8 down. In general terms: In antiviral work, replicon cells carry a viral genome segment that copies itself.
A short description of experiment [3]: Pseudomonas biofilm growth suppression – PAO1 strain, BacTiter-Glo luminescence, LB-PBS, primary screen (AID 1144). The following applies: P. aeruginosa PAO1 biofilm, 12 h, higher = more signal.
A short description of experiment [4]: basal CRE-LacZ reporter activity in PC12 – cell-based, unstimulated, primary screen (AID 1145). As to conditions: no forskolin, luminescence, 4.5 h, higher = more signal, called active from +8 up or from −8 down.
The nature of experiment [5]: forskolin-driven CRE-LacZ activity in PC12 – cell-based, CRE-LacZ reporter, forskolin-stimulated, primary screen (AID 1146).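 Note: PC12 cells with 6xCRE LacZ reporter stimulated by forskolin 10 µM; beta-galactosidase reporter signal reflecting CREB driven transcription.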 As to conditions: luminescence, 4.5 h, higher = more signal, called active from +8 up or from −8 down.
The target of experiment [6] is Streptavidin (Streptomyces avidinii) (UniProt P22629). As to the kind of experiment: compounds binding control protein streptavidin – biophysical, small-molecule microarray, 635/667 nm fluorescence, artefact control for SMM compound annotation, primary screen (AID 1147).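 Note: signal reflects streptavidin binding to arrayed compounds as a control protein.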 As to conditions: higher = more signal.
Experiment [7] in a line: probe aInhba binding on compound microarray – biochemical, small-molecule microarray, 635/667 nm fluorescence, primary screen (AID 1148).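 Note: score merges 667nm spot fluorescence with signal-to-noise for antibody binding to printed compounds.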 As to conditions: higher = more signal.
The target in experiment [8] is Torsin-1A (Homo sapiens) (UniProt O14656). As to the kind of experiment: TOR1A wild-type binding on microarray – cell lysate, small-molecule microarray, lysate, 635/667 nm, primary screen (AID 1149). As to conditions: COS7 hTOR1A-WT lysate, 635 nm fluorescence, higher = more signal.
Experiment [9] shares this target. As to the kind of experiment: torsin A mutant lysate binding on microarrays – cell lysate, small-molecule microarray, COS7 lysate, 635/667 nm fluorescence, primary screen (AID 1150).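 Note: score pools 667 nm emission and signal to noise measuring lysate protein binding.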 As to conditions: COS7 hTOR1A mutant lysate, 635 nm fluorescence, higher = more signal.
Experiment [10] concerns Sonic hedgehog protein (Shh). The experiment can be described thus: Sonic hedgehog microarray binding compounds – biochemical, small-molecule microarray, 635/667 nm fluorescence, primary screen (AID 1151).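 Note: Shh protein binding to compounds spotted on small-molecule microarray slides; score combines spot fluorescence intensity with signal-to-noise across triplicate slides.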 The following applies: 635 nm fluorescence, higher = more signal.

Chain of Streptavidin (Streptomyces avidinii) (P22629 whole entry, looked up): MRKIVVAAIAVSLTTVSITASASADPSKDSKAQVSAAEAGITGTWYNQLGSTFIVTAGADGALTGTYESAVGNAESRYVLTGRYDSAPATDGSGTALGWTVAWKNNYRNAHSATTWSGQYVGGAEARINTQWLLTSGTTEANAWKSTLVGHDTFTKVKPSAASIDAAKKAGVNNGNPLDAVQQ
Chain of Torsin-1A (Homo sapiens) (O14656 whole entry, looked up): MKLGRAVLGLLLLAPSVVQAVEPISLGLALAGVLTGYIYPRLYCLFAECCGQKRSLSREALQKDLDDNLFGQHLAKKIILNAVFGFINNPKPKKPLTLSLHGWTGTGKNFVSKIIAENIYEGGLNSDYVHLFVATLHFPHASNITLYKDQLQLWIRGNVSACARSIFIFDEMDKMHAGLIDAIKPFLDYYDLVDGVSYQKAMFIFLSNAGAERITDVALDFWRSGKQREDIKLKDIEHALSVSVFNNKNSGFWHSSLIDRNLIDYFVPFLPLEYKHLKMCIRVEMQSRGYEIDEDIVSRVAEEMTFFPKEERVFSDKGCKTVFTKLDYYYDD

As for `COC(=O)[C@]1(CCS(=O)(=O)c2ccccc2)N=C(c2ccc(OCCCO)cc2)O[C@@H]1c1ccccc1N=[N+]=[N-]`, the composite z-score in experiment [1] came to 1.21; in [6], 1.39; in experiment [7], 0.438; in experiment [8] it was 0.588; in experiment [9], 0.453; in [10], 2.09. Moreover, the z-score in [2] is -3.71 (inactive); in experiment [3] it was -0.731 (inactive); in [4], 2.42 (inactive); in [5], -0.889 (inactive).
Turning to `CCCC[C@@H]1C[C@H]1[C@@H](NC(=O)c1cccs1)c1ccccc1C(F)(F)F`, the composite z-score in [1] is 0.0098; in experiment [6], 2.1; in [7], 0.274; in experiment [8], 0.458; in [9] it was 0.555; in experiment [10], -0.142. The z-score in experiment [2] is -1.37 (inactive); in [3], -1.3 (inactive); in experiment [4], 0.587 (inactive); in experiment [5] it was 1.4 (inactive).
With `N#Cc1ccc(NN2C(C(O)c3ccc(Br)cc3)C=CC3C(=O)N(c4ccccc4)C(=O)C32)cc1` (stereo not given), the composite z-score in experiment [1] is 0.395; in [6], 0.843; in experiment [7], 0.222; in experiment [8] it was 0.441; in [9], 0.604; in experiment [10] it was 0.834. For the same compound, the z-score in experiment [2] is -0.35 (inactive); in experiment [3], -1.3 (inactive); in [4], 0.0535 (inactive); in experiment [5], -0.36 (inactive).
For `CCOC(=O)C[C@H]1[C@H](OC(=O)c2ccc(C(=O)c3ccccc3)cc2)[C@@H](NC(=O)C2CCCCC2)c2cc(OCCCO)ccc2N1C(=O)c1ccc2ccccc2n1`, the composite z-score was 0.233 in experiment [1]; 0.731 in [6]; -0.0933 in [7]; 0.772 in experiment [8]; 0.298 in [9]; 0.93 in experiment [10]. The z-score in experiment [2] is 0.233 (inactive); in experiment [3], -1.09 (inactive); in [4], -0.215 (inactive); in experiment [5] it was -0.825 (inactive).
As to `CC(C)NC(=O)[C@@]1(C)c2ccccc2C(=O)N(Cc2ccc(OC(F)(F)F)cc2)[C@H]1c1ccc(CO)cc1`, the composite z-score in experiment [1] is -0.766; in [6], -0.933; in experiment [7], -0.183; in experiment [8], -2.23; in experiment [9], 0.492; in experiment [10] it was -0.354. The z-score was -1.98 (inactive) in [2], -0.539 (inactive) in experiment [3], -0.411 (inactive) in experiment [4] and -1.48 (inactive) in experiment [5].
Regarding `Oc1ccc2cc[n+](Cc3cc4c(cc3Br)OCO4)cc2c1`, the composite z-score in experiment [1] is -0.388; in experiment [6], -0.909; in experiment [7], -0.224; in [8] it was -0.896; in [9], -0.49; in [10] it was -0.598. In addition, the z-score in experiment [2] was -0.501 (inactive); in [3], -0.23 (inactive); in experiment [4], -0.788 (inactive); in experiment [5] it was -0.639 (inactive).
Regarding `CC(C)(C)OC(=O)COc1cccc(C(=O)CCN2CCOCC2)c1`, the composite z-score was -0.143 in experiment [1]; -0.081 in experiment [6]; 0.034 in [7]; -1.01 in experiment [8]; -0.646 in experiment [9]; 0.216 in [10]. The z-score in experiment [2] was -1.13 (inactive); in experiment [3], 2.34 (inactive); in experiment [4] it was 0.416 (inactive); in [5], 12.2 (active).
On to `CCCCNC(=O)c1ccc(C#CC(C)(C)C)c(OC(C)=O)c1`, for which the composite z-score in [1] is 0.0744; in experiment [6] it was 1.01; in [7], -0.21; in [8] it was 0.121; in [9] it was 0.686; in experiment [10] it was 0.804. In addition, the z-score was -1.7 (inactive) in [2], -0.245 (inactive) in experiment [3], 1.78 (inactive) in experiment [4] and -0.512 (inactive) in experiment [5].
On to `O=C1[C@H]2C=C(I)[C@H](C[C@@H]2OCCOCCO)[C@@]12CO2`, for which the composite z-score is 0.0712 in [1]; 1.08 in [6]; -0.106 in experiment [7]; 0.48 in experiment [8]; -0.0946 in experiment [9]; 0.719 in experiment [10]. The z-score in experiment [2] is 1.05 (inactive); in [3], -0.0471 (inactive); in experiment [4], 1.67 (inactive); in experiment [5] it was 0.839 (inactive).
`[N-]=[N+]=NCc1ccccc1C[C@@]1(C(N)=O)N=C(c2ccc(OCCCO)cc2)O[C@@H]1c1ccccc1`: the composite z-score in experiment [1] was -0.182; in [6] it was 0.559; in experiment [7], 0.144; in experiment [8], 0.754; in experiment [9] it was 1.22; in experiment [10], -0.671. For the same compound, the z-score is -3.28 (inactive) in [2], 0.103 (inactive) in [3], 0.498 (inactive) in experiment [4] and -0.0576 (inactive) in experiment [5].
On to `CCCNC(=O)[C@@H]1c2ccccc2C(=O)N(Cc2ccc(OC(F)(F)F)cc2)[C@H]1c1ccc(CO)cc1`, for which the composite z-score in experiment [1] is 0.474; in experiment [6], -0.127; in experiment [7], -0.0963; in [8], 0.0008; in experiment [9] it was -0.424; in experiment [10], 0.346. The z-score in experiment [2] is -0.88 (inactive); in experiment [3], 0.256 (inactive); in experiment [4], -0.322 (inactive); in experiment [5], -0.283 (inactive).
`CN1C2C=C(CCCO)C(C3C(=O)N(C(N)=O)C(=O)C32)C1C1CC1` (stereo not given): the composite z-score in experiment [1] is -0.173; in [6] it was -0.0742; in experiment [7] it was -0.0963; in experiment [8] it was 0.0337; in experiment [9], 0.143; in experiment [10], 0.316. In addition, the z-score was -0.122 (inactive) in [2], 0.57 (inactive) in experiment [3], 0.522 (inactive) in experiment [4] and 0.373 (inactive) in experiment [5].
As to `CCCC=C(CCC)[C@@H](NP(=O)(c1ccccc1)c1ccccc1)c1ccc(-c2ccccc2)cc1`, the composite z-score is 0.363 in experiment [1]; 1.09 in experiment [6]; 0.3 in [7]; 0.804 in [8]; 1.68 in experiment [9]; -0.0804 in experiment [10]. In addition, the z-score in [2] is -1.53 (inactive); in experiment [3] it was 0.892 (inactive); in experiment [4] it was 0.204 (inactive); in experiment [5] it was 1.24 (inactive).
Turning to `COCCOC(=O)N1C(=O)[C@@]2(c3cc(C#CCC(C(=O)OC)C(=O)OC)ccc31)[C@H](c1ccc(OCCO)cc1)N1[C@H](c3ccccc3)[C@H](c3ccccc3)OC(=O)[C@H]1[C@@H]2C(=O)N1CCc2cc(OC)c(OC)cc2C1`, the composite z-score in experiment [1] is 0.575; in [6] it was 0.918; in experiment [7] it was -0.0087; in experiment [8] it was 0.843; in [9] it was 0.769; in [10] it was 1.8. Besides, the z-score in experiment [2] was -1.35 (inactive); in experiment [3], -0.119 (inactive); in experiment [4], -0.0607 (inactive); in [5], 0.936 (inactive).
Turning to `C=CC[C@@]1(C(=O)NCCCOC)N=C(c2ccc(OCCCO)cc2)O[C@@H]1c1ccccc1`, the composite z-score in experiment [1] was 0.452; in [6], 0.428; in [7] it was 0.771; in [8], 0.478; in experiment [9], 1.3; in [10] it was -0.499. The z-score is -1.92 (inactive) in [2], 0.305 (inactive) in experiment [3], 1.51 (inactive) in experiment [4] and -0.68 (inactive) in experiment [5].
